Bioassay records as filed in PubChem.
BoNT A protease: blocks Botulinum neurotoxin A light chain protease; multiplex microsphere protease substrate cleavage, flow cytometry; inhibition, % at 10 µM; 0.17% of 360,000 active; AID 588499
Anthrax LF prot: blocks Bacillus anthracis lethal factor protease; 0.12% of 360,000 active; multiplex microsphere protease cleavage assay, LF; inhibition, % at 10 µM; AID 588501; P15917
Target sequence (P15917 whole entry, looked up): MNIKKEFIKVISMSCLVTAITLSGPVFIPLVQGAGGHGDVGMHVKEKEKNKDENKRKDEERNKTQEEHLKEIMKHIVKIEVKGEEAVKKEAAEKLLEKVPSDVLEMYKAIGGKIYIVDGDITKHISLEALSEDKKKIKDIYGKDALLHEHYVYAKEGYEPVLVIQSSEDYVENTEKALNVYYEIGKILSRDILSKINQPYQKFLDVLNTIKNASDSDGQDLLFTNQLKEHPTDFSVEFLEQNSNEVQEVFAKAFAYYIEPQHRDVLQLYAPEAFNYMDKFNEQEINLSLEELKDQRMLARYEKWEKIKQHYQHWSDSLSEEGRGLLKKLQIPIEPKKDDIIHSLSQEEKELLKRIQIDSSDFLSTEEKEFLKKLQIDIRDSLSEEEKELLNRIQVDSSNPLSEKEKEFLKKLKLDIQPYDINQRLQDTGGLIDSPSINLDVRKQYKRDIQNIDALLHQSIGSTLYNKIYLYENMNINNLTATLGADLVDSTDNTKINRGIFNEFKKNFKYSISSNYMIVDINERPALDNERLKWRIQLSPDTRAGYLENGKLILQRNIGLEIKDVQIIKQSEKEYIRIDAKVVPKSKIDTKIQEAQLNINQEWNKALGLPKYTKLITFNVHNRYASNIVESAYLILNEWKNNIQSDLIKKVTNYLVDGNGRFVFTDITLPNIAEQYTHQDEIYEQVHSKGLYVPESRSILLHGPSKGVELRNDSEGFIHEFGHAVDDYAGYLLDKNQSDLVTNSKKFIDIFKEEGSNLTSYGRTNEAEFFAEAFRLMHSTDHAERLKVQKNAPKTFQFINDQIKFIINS
TcdB GH inh: inhibitors of Clostridioides difficile toxin B glycohydrolase; TcdB glycohydrolase enzymatic assay, plate reader; inhibition, % at 9.99 µM; 0.24% of 350,000 active; in the data active = inhibition above about 10%
BoNT-F LC inh: BoNT F light chain protease inhibition. 0.22% of 360,000 active. Multiplex microsphere protease cleavage assay, flow cytometry. AID 588497. inhibition, % at 10 µM; in the data active = inhibition above about 35%, passing the limit was not always enough; inconclusive = no clear call, values can overlap the other calls
Bead autofluor: compound fluorescence in toxin protease inhibitor counterscreen | fluorescence intensity (test concentration not listed) | compound autofluorescence counterscreen, microsphere flow cytometry; active compounds read high | 3.1% of 360,000 active; in the data active = fluorescence intensity above about 16000; inconclusive = no clear call, values can overlap the other calls
Large screens that a line does not name were inactive. Only a selection was taken, and hits are over-represented in it overall. Cut-off read from the data, not from the text of the source, unless noted: active = inhibition above about 30%; inconclusive = no clear call, values can overlap the other calls; inactive = below that.

COC(=O)CSC(C(=O)Nc1ccc(C)c(C)c1)c1ccccc1 (stereo unspecified)	Bead autofluor 22778 (no result: TcdB GH inh)
CCCC(=O)Nc1ccc(C(=O)NCC2CCCO2)cc1 (stereo unspecified)	Bead autofluor 24245 (no result: TcdB GH inh)
Brc1ccc(-c2nc3ccc(Br)cn3c2Cc2ccccc2)cc1	none
CCC(C(=O)N1CCN(S(C)(=O)=O)CC1)c1ccccc1 (stereo unspecified)	Bead autofluor 20841
CCOC(=O)Cn1c(=NC(=O)c2cc(-c3cccs3)nc3ccccc23)sc2cc(S(N)(=O)=O)ccc21	none (no result: TcdB GH inh)
Cc1nn(Cc2ccc(Cl)cc2Cl)c(C)c1NC(=O)c1nn(C)cc1Cl	none (no result: TcdB GH inh)
O=c1c(-c2nnc(SCc3ccc(Cl)cc3Cl)o2)cccn1Cc1ccccc1	BoNT A protease inconclusive, Bead autofluor 22041
CCOc1cc(/C=N/NC(=O)COc2cccc(C)c2)ccc1OC(=O)c1cccs1	none (no result: TcdB GH inh)
CC(C)Sc1nnc([C@@H](N)Cc2c[nH]c3ccccc23)o1	BoNT A protease inconclusive, Bead autofluor 18809 (no result: TcdB GH inh)
COc1ccc(NC(=O)N[C@H]2CC[C@@H](CCn3cc(-c4ccccc4)nn3)O[C@H]2CO)cc1	none (no result: BoNT A protease, Anthrax LF prot, BoNT-F LC inh, Bead autofluor)
CN(C)C(=O)C[C@@H]1CC[C@H]2[C@@H](COc3ccc(NC(=O)C4CCOCC4)cc3C(=O)N2C)O1	none (no result: BoNT A protease, Anthrax LF prot, BoNT-F LC inh, Bead autofluor)
COc1ccc(N(C(=O)c2cccc([N+](=O)[O-])c2)S(=O)(=O)c2ccc3c(c2)n(C)c(=O)n3C)cc1	BoNT A protease inconclusive, Bead autofluor 16542 (no result: TcdB GH inh)
Cc1cccc(C)c1N1C(=O)C2ON(c3ccccc3)C(c3ccncc3)C2C1=O (stereo unspecified)	BoNT A protease inconclusive, Bead autofluor 22531
Cc1ccc(S(=O)(=O)N2C[C@H](O)COC[C@@H]3O[C@H](CC(=O)NCCN4CCCCC4)CC[C@H]32)cc1	none (no result: BoNT A protease, Anthrax LF prot, BoNT-F LC inh, Bead autofluor)
O=C(Cn1nc(-c2cccc(Cl)c2)ccc1=O)Nc1ccc(C(=O)NC2CC2)cc1	none
CS(=O)(=O)N(Cc1ccccc1)c1ccccc1C(=O)Nc1ccccc1C(=O)NCc1ccco1	Bead autofluor 23578
CCOC(=O)N(C)C[C@@H]1OCc2cnnn2CCCC(=O)N([C@@H](C)CO)C[C@H]1C	none (no result: BoNT A protease, Anthrax LF prot, BoNT-F LC inh, Bead autofluor)
CCCC#Cc1cnc2c(c1)C(=O)N([C@H](C)CO)C[C@H](C)[C@@H](CN(C)C(=O)Nc1ccccc1F)O2	none (no result: BoNT A protease, Anthrax LF prot, BoNT-F LC inh, Bead autofluor)
COc1ccc(N(CC(=O)Nc2ccccc2C(=O)NCc2ccco2)S(C)(=O)=O)cc1	Bead autofluor 22786
COc1ccc2c3c(n(C)c2c1)[C@@H](CO)N(C(=O)C1CCCC1)CC31CCN(C(=O)CN(C)C)CC1	none (no result: BoNT A protease, Anthrax LF prot, BoNT-F LC inh, Bead autofluor)
CC(C)(C)/C(O)=C(/C#N)c1nc2ccccc2[nH]1	BoNT A protease inconclusive, Bead autofluor 23471 (no result: TcdB GH inh)
Cc1c(C(=O)Nc2cccc([N+](=O)[O-])c2)csc1-c1ccccc1	Bead autofluor 16284 (no result: TcdB GH inh)
O=C(O)C[C@@H]1C=C[C@@H](NC(=O)c2ccccc2F)[C@@H](CO)O1	none (no result: BoNT A protease, Anthrax LF prot, BoNT-F LC inh, Bead autofluor)
COc1cc(C(=O)Nc2ccc(S(=O)(=O)NC(C)C)cc2)cc(OC)c1OC	Bead autofluor 16279 (no result: TcdB GH inh)
COc1ccc(CNC(=O)C[C@H]2CC[C@H](NC(=O)c3cccc(F)c3)[C@H](CO)O2)cc1	none (no result: BoNT A protease, Anthrax LF prot, BoNT-F LC inh, Bead autofluor)
C[C@H](CO)N1C[C@H](C)[C@H](CN(C)C(=O)Nc2ccc3c(c2)OCO3)OCCCC[C@H](C)Oc2ccc(NS(=O)(=O)c3cccs3)cc2C1=O	none (no result: BoNT A protease, Anthrax LF prot, BoNT-F LC inh, Bead autofluor)
CO[C@H]1CN(C)C(=O)c2cc(C#N)ccc2OC[C@H]2O[C@H](CC[C@@H]2OC)CCN(C)C(=O)[C@H]1C	none (no result: BoNT A protease, Anthrax LF prot, BoNT-F LC inh, Bead autofluor)
Cc1cc2cc(CN(CCCN3CCOCC3)C(=O)NC3CCCCC3)c(=O)[nH]c2cc1C	Bead autofluor 23619 (no result: TcdB GH inh)
COc1cccc(C(=O)Nn2cnnc2)c1	none
O=C(OCC1OC(n2cnc3c(N(C(=O)c4ccccc4)C(=O)c4ccccc4)ncnc32)C(O)C1F)c1ccccc1 (stereo unspecified)	Bead autofluor 24792
O=C(CCNc1ccc(Br)cc1)c1cccc([N+](=O)[O-])c1	none
O=C(CC1CC1)Nc1ccc2c(c1)[C@H]1C[C@@H](CC(=O)NC3CCCCC3)O[C@H](CO)[C@H]1O2	none (no result: BoNT A protease, Anthrax LF prot, BoNT-F LC inh, Bead autofluor)
COc1cccc(C(=O)NC2CCSC2=O)c1 (stereo unspecified)	Bead autofluor 19865 (no result: TcdB GH inh)
CCc1ccc(C(=O)c2oc3nc(C)cc(C)c3c2N)cc1	Bead autofluor 20259 (no result: TcdB GH inh)
O=C(C[C@@H]1CC[C@H]2[C@@H](COC[C@H](O)CN2C(=O)Nc2ccc(Cl)cc2)O1)NCCc1ccncc1	none (no result: BoNT A protease, Anthrax LF prot, BoNT-F LC inh, Bead autofluor)
CCOC(=O)N1CCC(NC(=O)CCCC(=O)O)CC1	none
CC(C)CO/C(=N/S(=O)(=O)c1ccccc1)c1ccccc1	Bead autofluor 21474 (no result: TcdB GH inh)
CCn1c(=O)cc(OCC(=O)NCc2cccnc2)c2ccccc21	BoNT A protease inconclusive, Bead autofluor 23271 (no result: TcdB GH inh)
COc1ccc(C[C@@H]2CCn3cc(nn3)COC[C@@H](CC(C)C)NC2=O)cc1	none (no result: BoNT A protease, Anthrax LF prot, BoNT-F LC inh, Bead autofluor)
Cc1c(NC(=O)C(C)OC(=O)Cc2ccccc2)c(=O)n(-c2ccccc2)n1C (stereo unspecified)	Bead autofluor 24503
O=C(Cn1nc(-c2cccc(Cl)c2)ccc1=O)Nc1cccnc1	BoNT A protease inconclusive, Bead autofluor 23773 (no result: TcdB GH inh)
